# Experimental data published in PubChem BioAssay (EPA / NIEHS).
# Activity calls are given as the source filed them. The calls were made as follows: active = hit-call score of the fitted dose curve at least 0.9, where 1 is the maximum; inactive = score below 0.9.
# Test: ATG_Ets_CIS: Attagene CIS-FACTORIAL HepG2 Assay for human Erythroblast Transformation Specific (ETS) (AID 2282941)
# Conditions: HepG2 ETS cis-reporter transcription, actives raise or lower the signal
# Protocol: ATG_CIS is a cell-based, multiplexed-readout assay that uses HepG2, a human liver cell line, with measurements taken at 24 hours after chemical dosing in a 24-well plate.ATG_Ets_CIS is one of 52 assay component(s) measured or calculated from the ATG_CIS assay. It is designed to make measurements of mRNA induction, a form of inducible reporter, as detected with fluorescence intensity signals by Reverse transcription polymerase chain reaction (RT-PCR) and Capillary electrophoresis technology.Data from the assay component ATG_Ets_CIS was analyzed into 1 assay endpoint. This assay endpoint, ATG_Ets_CIS, was analyzed with bidirectional fitting relative to DMSO as the negative control and baseline of activity. Using a type of inducible reporter, measures of mRNA for gain or loss-of-signal activity can be used to understand the reporter gene at the transcription factor-level as they relate to the gene ETS1. Furthermore, this assay endpoint can be referred to as a primary readout, because this assay has produced multiple assay endpoints where this one serves a reporter gene function. To generalize the intended target to other relatable targets, this assay endpoint is annotated to the dna binding intended target family, where the subfamily is winged helix-turn-helix.
# Human liver HepG2 cells are transiently transfected with multiple reporter transcription units (MRTUs) in 6-well plates using FuGene 6 reagent (Roche; 3 ml FuGene/1 mg DNA). The MRTU constructs are regulated by a cis-regulating element (promoter). […] A major difference between the CIS and TRANS system is that in CIS activities of endogenous TFs are measured, whereas the TRANS assay evaluates changes in activities of exogenous, chimeric NR-Gal4 proteins. […] At the end of 24 hour incubation, total RNA was isolated using TriZol reagent (Invitrogen). The isolated RNA is then reverse-transcribed using oligo(dT) primer and Mo-MLV reverse transcriptase (Invitrogen) with DNAse I (Ambion) treatment for 30 min. The one-tenth of the produced cDNA was amplified by PCR using Taq DNA polymerase (Invitrogen) and two reporter sequence-specific primers. The PCR products were fluorescently labeled by primer extension with 6-arboxyfluorescein (6-FAM) 5'-labeled reporter sequence-specific primer (2 min at 95 C, 20 s at 68 C and 10 min at 72 C) and these products were digested with 5U of HpaI (New England Biolabs) for 2h at 37 C. The fragments were purified using Qiaquick PCR columns (Qiagen), analyzed on an ABI 3130xL genetic analyzer (Applied Biosystems) with peak positions identified by using a set of X-rhodamine (ROX)-labeled MapMarker1000 molecular weight standards (BioVentures). The raw capillary electrophoresis data was processed using Attagraph software (Attagene).
Compound,AC50,outcome
O=Cc1ccc(Cl)c([N+](=O)[O-])c1,134 µM (active),
CC1=CCC(O)(C(C)C)CC1 (stereo not given),,inactive
Cc1c(N(C)C)c(=O)n(-c2ccccc2)n1C,,inactive
CC(C)c1ccc(C(C)C)cc1,,inactive
CNC[C@H](O)c1cccc(O)c1,,inactive
CCC/C=C/C=O,,inactive
Cc1ccc(C(=O)O)o1,,inactive
O=c1cc(-c2ccccc2)oc2cc(O)cc(O)c12,,inactive
CCCCNC(=O)NS(=O)(=O)c1ccc(C)cc1,,inactive
C[C@]12CC[C@H]3[C@@H](CCC4=CC(=O)CC[C@@]43C)[C@@H]1CC[C@@H]2C(=O)CO,,inactive
CCCCCCOC(=O)CC,,inactive
CCCCCCCCCCCCCC(=O)O,,inactive
CC(C)[C@@H]1CC[C@@H](C)CC1=O,,inactive
CSc1nc(NC2CC2)nc(NC(C)(C)C)n1,,inactive
CCc1ccc(C=O)cc1,,inactive
CC(C)(C)NC(N)=O,,inactive
CO[Si](CCCn1c(=O)n(CCC[Si](OC)(OC)OC)c(=O)n(CCC[Si](OC)(OC)OC)c1=O)(OC)OC,,inactive
NC(=O)c1ccccc1Cl,,inactive
CCCCC(CC)COCCC#N (stereo not given),,inactive
Fc1c(F)c(F)c(Br)c(F)c1F,,inactive

Compound,AC50,outcome
CCCCC[Si](OCC)(OCC)OCC,,inactive
CSc1nnc(C(C)(C)C)c(=O)[nH]1,,inactive
CCCCO,,inactive
O=C1CCCCCCCCCCCCCCO1,,inactive
Cc1ccc2ccccc2n1,,inactive
OCCOc1cccc(OCCO)c1,,inactive
O=C(COc1ccc(Cl)cc1)N1CCN(Cc2ccc3c(c2)OCO3)CC1,,inactive
COc1cccc(OC)c1,,inactive
CO[Si](C)(OC)c1ccccc1,,inactive
O=C(O)Cc1cccc2ccccc12,,inactive
Cc1ccc2sc3cccc(C)c3c2c1,,inactive
CCCCCC(=O)OCCc1ccccc1,,inactive
CCn1c2ccccc2c2cc(N)ccc21,,inactive
CC(C)=CCC/C(C)=C/COC=O,,inactive
CC(C=O)Cc1ccc(C(C)C)cc1 (stereo not given),,inactive
CC(C)=CCCC(C)=CCCC(C)=CCO,,inactive
Cc1ccc2n[nH]nc2c1,,inactive
O=C1O[C@@H]2[C@@H](O)[C@H](O)O[C@@H]2[C@H]1O,,inactive
CCCCC/C=C/C=C/C=O,,inactive
C#C[C@]1(O)CC[C@H]2[C@@H]3CCC4=Cc5oncc5C[C@]4(C)[C@H]3CC[C@@]21C,26.1 µM (active),
